The source of these data is PubChem BioAssay (NCI).

Compounds without any hit were thinned out: in the full panel of roughly 79,000, 15% have a hit. Calls of active or inactive are those of the source. Rule as the data show it: active = growth inhibition above about 70%; inactive = the rest.

The nature of assay [1]: NCI Yeast Anticancer Drug Screen. Data for the rad50 strain (AID 155).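 Also: 0% = growth of vehicle-only cultures of the same strain.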 Conditions: S. cerevisiae rad50 strain growth inhibition, active compounds read high. Put shortly: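 Yeast carrying a defined DNA repair defect were exposed to test compounds, and growth was compared with vehicle-treated controls to give percent inhibition.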
Assay [2] is described as follows: NCI Yeast Anticancer Drug Screen. Data for the mec2-1 strain (AID 157). Conditions: S. cerevisiae mec2-1 strain, active compounds read high. The method, boiled down:
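Cells of the genetically defined mec2-1 yeast strain are incubated with test compound. Inhibition of growth is calculated against vehicle-treated controls.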

Assay [3] in a line: NCI Yeast Anticancer Drug Screen. Data for the sgs1 mgt1 strain (AID 161).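 Also: 0% = growth of cultures given vehicle only.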 The note with it: S. cerevisiae sgs1 mgt1 strain, active compounds read high. The method, boiled down:
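Inhibition of yeast growth, normalised to vehicle-treated controls, is reported for a strain bearing genetic alterations in DNA damage repair.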

Assay [4] in a line: NCI Yeast Anticancer Drug Screen. Data for the cln2 rad14 strain (AID 165).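 Also: 0% = growth equal to vehicle treated cultures.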 Conditions: S. cerevisiae cln2 rad14 strain, active compounds read high. Put shortly: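 The screen exposed genetically defined yeast (cln2 rad14) to test compounds and scored growth inhibition relative to vehicle-treated controls.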
Assay [5] is described as follows: NCI Yeast Anticancer Drug Screen. Data for the bub3 strain (AID 167). The note with it: S. cerevisiae bub3 mutant strain, active compounds read high. The method, boiled down:
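Compounds were applied to a genetically altered yeast strain carrying a cell-cycle control defect. Growth inhibition was scored against vehicle-treated controls.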

Assay [6] is described as follows: NCI Yeast Anticancer Drug Screen. Data for the mlh1 rad18 strain (AID 175). The note with it: S. cerevisiae mlh1 rad18 strain growth inhibition, active compounds read high. The method, boiled down:
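Compound-treated yeast growth, normalised to vehicle controls. Strain bears defined DNA repair mutations.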

The mark [7] stands for this setting: at 5.0 µM (retest, dose inferred, filed as 0.5).
[8] abbreviates: at 50.0 µM (retest, dose inferred, filed as 5.0).

With `c1ccc2c(c1)nc1cc(NC3CCCCC3)c(=NC3CCCCC3)cc-1n2C1CCCCC1`, the growth inhibition was 8% (inactive) in assay [1] (setting [7]); 4% (inactive) in assay [1] (setting [8]); 44.5% (inactive) in assay [1] (at 50.0 µM); 0% (inactive) in assay [2] (setting [7]); 5% (inactive) in assay [2] (setting [8]); 37.6% (inactive) in assay [2] (at 50.0 µM). For the same compound, the growth inhibition in assay [3] (setting [7]) is -7% (inactive); in assay [3] (setting [8]) it was 2% (inactive); in assay [3] (at 50.0 µM) it was 42.8% (inactive); in assay [4] (setting [7]), -1% (inactive); in assay [4] (setting [8]), -13% (inactive); in assay [4] (at 50.0 µM), 23.3% (inactive). In addition, the growth inhibition in assay [5] (setting [7]) is -3% (inactive); in assay [5] (setting [8]), 16% (inactive); in assay [5] (at 50.0 µM) it was 39.8% (inactive); in assay [6] (setting [7]), 0% (inactive); in assay [6] (setting [8]), -49% (inactive); in assay [6] (at 50.0 µM), 16.6% (inactive).
In the case of `CN(C)CCCNc1c(C#N)[n+]([O-])c2cc(Cl)ccc2[n+]1[O-]`, the growth inhibition is 59% (inactive) in assay [1] (setting [7]); 93% (active) in assay [1] (setting [8]); 66.7% (inactive) in assay [1] (at 50.0 µM); 72% (active) in assay [2] (setting [7]); 93% (active) in assay [2] (setting [8]); 43.5% (inactive) in assay [2] (at 50.0 µM). Also, the growth inhibition in assay [3] (setting [7]) is 60% (inactive); in assay [3] (setting [8]), 90% (active); in assay [3] (at 50.0 µM), 61.9% (inactive); in assay [4] (setting [7]), 70% (active); in assay [4] (setting [8]) it was 90% (active); in assay [4] (at 50.0 µM), 45.6% (inactive). Besides, the growth inhibition in assay [5] (setting [7]) is 88% (active); in assay [5] (setting [8]) it was 94% (active); in assay [5] (at 50.0 µM), 60% (inactive); in assay [6] (setting [7]) it was 80% (active); in assay [6] (setting [8]), 93% (active); in assay [6] (at 50.0 µM) it was 68.8% (inactive).
`Oc1cccc(Oc2cccc(Oc3ccccc3)c2)c1`: the growth inhibition in assay [1] (setting [7]) is 1% (inactive); in assay [1] (setting [8]), 99% (active); in assay [1] (at 50.0 µM), 99.4% (active); in assay [2] (setting [7]), 1% (inactive); in assay [2] (setting [8]), 99% (active); in assay [2] (at 50.0 µM), 99.3% (active). Also, the growth inhibition is -6% (inactive) in assay [3] (setting [7]); 99% (active) in assay [3] (setting [8]); 99.5% (active) in assay [3] (at 50.0 µM); -23% (inactive) in assay [4] (setting [7]); 99% (active) in assay [4] (setting [8]); 99% (active) in assay [4] (at 50.0 µM). For the same compound, the growth inhibition was 30% (inactive) in assay [5] (setting [7]); 99% (active) in assay [5] (setting [8]); 99.4% (active) in assay [5] (at 50.0 µM); 2% (inactive) in assay [6] (setting [7]); 99% (active) in assay [6] (setting [8]); 99.3% (active) in assay [6] (at 50.0 µM).
Turning to `Cc1c(NC(=O)/C(=N/NC(=S)N=N)C2C(=O)CC(C)(C)CC2=O)c(O)c2ccccc2c1O`, the growth inhibition in assay [1] (setting [7]) was 14% (inactive); in assay [1] (setting [8]) it was 98% (active); in assay [1] (at 50.0 µM), 95.3% (active); in assay [2] (setting [7]), 7% (inactive); in assay [2] (setting [8]), 99% (active); in assay [2] (at 50.0 µM), 81.2% (active). For the same compound, the growth inhibition is 7% (inactive) in assay [3] (setting [7]); 99% (active) in assay [3] (setting [8]); 84.8% (active) in assay [3] (at 50.0 µM); -1% (inactive) in assay [4] (setting [7]); 99% (active) in assay [4] (setting [8]); 47% (inactive) in assay [4] (at 50.0 µM). The growth inhibition in assay [5] (setting [7]) is 16% (inactive); in assay [5] (setting [8]), 98% (active); in assay [5] (at 50.0 µM), 90.9% (active); in assay [6] (setting [7]) it was 9% (inactive); in assay [6] (setting [8]) it was 98% (active); in assay [6] (at 50.0 µM) it was 93% (active).
In the case of `Nc1ncnc2nc[nH]c12.[Ag]`, the growth inhibition was 98% (active) in assay [1] (setting [7]); 99% (active) in assay [1] (setting [8]); 99.3% (active) in assay [1] (at 50.0 µM); 99% (active) in assay [2] (setting [7]); 100% (active) in assay [2] (setting [8]); 99.7% (active) in assay [2] (at 50.0 µM). Besides, the growth inhibition was 97% (active) in assay [3] (setting [7]); 99% (active) in assay [3] (setting [8]); 99.7% (active) in assay [3] (at 50.0 µM); 99% (active) in assay [4] (setting [7]); 99% (active) in assay [4] (setting [8]); 98.5% (active) in assay [4] (at 50.0 µM). Further, the growth inhibition in assay [5] (setting [7]) was 99% (active); in assay [5] (setting [8]) it was 99% (active); in assay [5] (at 50.0 µM) it was 99.5% (active); in assay [6] (setting [7]), 97% (active); in assay [6] (setting [8]), 99% (active); in assay [6] (at 50.0 µM), 99.7% (active).
